Measurements: the supplement of paper PMC10849652
Of roughly 7,900 targets only a part is listed; those with a hit were picked by preference. About 0.6% of all pairs of compound and target were hits.

Key:
Assay in all cases: log2 fold change, soluble protein after heating vs DMSO (PISA); higher = thermal stabilisation; K562 cells, 10 uM, 30 min; active = over 0.2 and 3.5 SD of the protein, either way, in both replicates (recomputed)
[1] = compound: CS(=O)(=O)c1ccc(-c2cnc(N)c(C(=O)Nc3ccccc3)n2)cc1
Outline: (§1)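 K562 cells (2×10^6 cells/mL) were treated with 10 μM compound for 30 min, and aliquots were heated for 3 min over 48°C-58°C. Pooled aliquots were extracted in PBS with 0.5% NP-40 at 4°C, and the supernatant after 21,000xg for 90 min was measured by TMTpro 16plex LC-MS/MS with channel sums equalised. Reported thermal stability, relative to control samples and from duplicates, is a log2 fold change.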

[2] = compound: C[C@@H](Oc1cc(-c2cnn(C3CCNCC3)c2)cnc1N)c1c(Cl)ccc(F)c1Cl [crizotinib]
Outline: as §1

[3] = compound: C[C@@H]1COCCN1C2=NC(=NC(=C2)C3(CC3)S(=O)(=O)C)C4=C5C=CNC5=CC=C4
Outline: as §1

[4] = compound: C[C@H](C1=CC=C(C=C1)C(=O)NC2=C3C=CNC3=NC=C2)N
Outline: as §1

[5] = compound: C[C@H](Nc1ncnc2nc[nH]c12)c1cc2cccc(Cl)c2c(=O)n1-c1ccccc1 [duvelisib]
Outline: as §1

[6] = compound: Cc1cc(Nc2cc(CN3CCOCC3)c3nc(C)c(Cc4ccc(Cl)cc4F)n3n2)n[nH]1 [gandotinib]
Outline: as §1

[7] = compound: Cc1cc(Nc2cc(N3CCN(C)CC3)nc(Sc3ccc(NC(=O)C4CC4)cc3)n2)n[nH]1 [tozasertib]
Outline: as §1

[8] = compound: Cc1cc(SCc2sc(-c3ccc(C(F)(F)F)cc3)nc2C)ccc1OCC(=O)O
Outline: as §1

[9] = compound: Cc1ccc(-n2nc(C(C)(C)C)cc2NC(=O)Nc2ccc(OCCN3CCOCC3)c3ccccc23)cc1 [doramapimod]
Outline: as §1

[10] = compound: Cc1ccc(C(=O)N(CCCN)[C@@H](c2nc3cc(Cl)ccc3c(=O)n2Cc2ccccc2)C(C)C)cc1 [ispinesib]
Outline: as §1

[11] = compound: Cc1ccc(NC(=O)c2ccc(CN3CC[C@H](N(C)C)C3)c(C(F)(F)F)c2)cc1Nc1nccc(-c2cncnc2)n1 [bafetinib]
Outline: as §1

[12] = compound: Cc1cccc(CC(=O)N2CCc3c2ccc(-c2cn(C)c4ncnc(N)c24)c3F)n1
Outline: as §1

[13] = compound: Cc1cn(-c2cc(NC(=O)c3ccc(C)c(Nc4nccc(-c5cccnc5)n4)c3)cc(C(F)(F)F)c2)cn1 [nilotinib]
Outline: as §1

[14] = compound: Cc1nc(Nc2n[nH]c3c2CN(C(=O)N[C@H](CN(C)C)c2ccccc2)C3(C)C)c2sccc2n1
Outline: as §1

[15] = compound: Cc1nc(Nc2ncc(C(=O)Nc3c(C)cccc3Cl)s2)cc(N2CCN(CCO)CC2)n1 [dasatinib]
Outline: as §1

[16] = compound: Cc1ncc(-c2ccnc(Nc3ccc(S(C)(=O)=O)cc3)n2)n1C(C)C
Outline: as §1

[17] = compound: Cn1cc(-c2ccc3c(c2)CCN3C(=O)Cc2cccc(C(F)(F)F)c2)c2c(N)ncnc21
Outline: as §1

[18] = compound: Cn1cc(-c2ccc3nnc(C(F)(F)c4ccc5ncccc5c4)n3n2)cn1
Outline: as §1

[19] = compound: Cn1cncc1[C@@](N)(c1ccc(Cl)cc1)c1ccc2c(c1)c(-c1cccc(Cl)c1)cc(=O)n2C [tipifarnib]
Outline: as §1

[20] = compound: FC(F)(F)c1ccc(/C=C/c2nc(COc3ccc(CCCCn4ccnn4)cc3)co2)cc1 [mubritinib]
Outline: as §1

Measured: log2 fold change

PLEKHM2 (UniProt Q8IWE5)
inactive: [1] 0.023 | [2] -0.162 | [3] 0.02 | [4] -0.047 | [5] 0.044 | [6] -0.06 | [7] 0.144 | [8] 0.04 | [9] 0.064 | [10] -0.02 | [11] -0.09 | [12] -0.024 | [13] -0.054 | [14] -0.002 | [15] -0.072 | [16] -0.077 | [17] 0.001 | [18] -0.08 | [19] -0.028 | [20] 0.096

PRKAG1 isoform 3 (UniProt P54619)
Chain of UniProt P54619 (P54619 whole entry, looked up): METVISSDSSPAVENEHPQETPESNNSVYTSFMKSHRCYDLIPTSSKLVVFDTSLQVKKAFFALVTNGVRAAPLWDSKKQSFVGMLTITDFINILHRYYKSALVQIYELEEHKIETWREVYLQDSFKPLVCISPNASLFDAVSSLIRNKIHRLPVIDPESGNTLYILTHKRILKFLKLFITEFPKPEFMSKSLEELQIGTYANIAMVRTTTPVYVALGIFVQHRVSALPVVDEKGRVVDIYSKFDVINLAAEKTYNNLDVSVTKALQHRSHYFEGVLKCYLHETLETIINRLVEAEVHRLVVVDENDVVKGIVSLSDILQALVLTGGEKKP
inactive: [1] -0.01 | [2] -0.114 | [3] 0.006 | [4] -0.023 | [5] 0.035 | [6] -0.249 | [7] -0.032 | [8] 0.004 | [9] -0.003 | [10] -0.018 | [11] -0.098 | [12] 0.001 | [13] -0.079 | [14] -0.189 | [15] -0.056 | [16] -0.01 | [17] 0.001 | [18] 0.022 | [19] 0.007 | [20] -0.052

PSMD7 (UniProt P51665)
Chain of UniProt P51665 (P51665 whole entry, looked up): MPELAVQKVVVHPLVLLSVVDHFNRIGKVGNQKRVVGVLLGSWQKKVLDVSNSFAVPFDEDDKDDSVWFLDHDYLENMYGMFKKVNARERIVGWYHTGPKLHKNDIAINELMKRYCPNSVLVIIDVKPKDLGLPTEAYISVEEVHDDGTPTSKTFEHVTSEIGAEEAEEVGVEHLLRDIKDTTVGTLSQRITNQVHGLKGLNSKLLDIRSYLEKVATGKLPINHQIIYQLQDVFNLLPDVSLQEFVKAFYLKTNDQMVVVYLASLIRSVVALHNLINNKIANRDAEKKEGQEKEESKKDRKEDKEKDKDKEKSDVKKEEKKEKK
inactive: [1] 0.077 | [2] -0.001 | [3] -0.053 | [4] 0.072 | [5] -0.073 | [6] 0.078 | [7] 0.003 | [8] -0.003 | [9] 0.069 | [10] 0.018 | [11] 0.075 | [12] 0.009 | [13] 0.014 | [14] 0.065 | [15] 0.054 | [16] -0.033 | [17] -0.116 | [18] -0.01 | [19] 0.079 | [20] 0.019

PTGFRN (UniProt Q9P2B2)
Chain of UniProt Q9P2B2 (Q9P2B2 whole entry, looked up): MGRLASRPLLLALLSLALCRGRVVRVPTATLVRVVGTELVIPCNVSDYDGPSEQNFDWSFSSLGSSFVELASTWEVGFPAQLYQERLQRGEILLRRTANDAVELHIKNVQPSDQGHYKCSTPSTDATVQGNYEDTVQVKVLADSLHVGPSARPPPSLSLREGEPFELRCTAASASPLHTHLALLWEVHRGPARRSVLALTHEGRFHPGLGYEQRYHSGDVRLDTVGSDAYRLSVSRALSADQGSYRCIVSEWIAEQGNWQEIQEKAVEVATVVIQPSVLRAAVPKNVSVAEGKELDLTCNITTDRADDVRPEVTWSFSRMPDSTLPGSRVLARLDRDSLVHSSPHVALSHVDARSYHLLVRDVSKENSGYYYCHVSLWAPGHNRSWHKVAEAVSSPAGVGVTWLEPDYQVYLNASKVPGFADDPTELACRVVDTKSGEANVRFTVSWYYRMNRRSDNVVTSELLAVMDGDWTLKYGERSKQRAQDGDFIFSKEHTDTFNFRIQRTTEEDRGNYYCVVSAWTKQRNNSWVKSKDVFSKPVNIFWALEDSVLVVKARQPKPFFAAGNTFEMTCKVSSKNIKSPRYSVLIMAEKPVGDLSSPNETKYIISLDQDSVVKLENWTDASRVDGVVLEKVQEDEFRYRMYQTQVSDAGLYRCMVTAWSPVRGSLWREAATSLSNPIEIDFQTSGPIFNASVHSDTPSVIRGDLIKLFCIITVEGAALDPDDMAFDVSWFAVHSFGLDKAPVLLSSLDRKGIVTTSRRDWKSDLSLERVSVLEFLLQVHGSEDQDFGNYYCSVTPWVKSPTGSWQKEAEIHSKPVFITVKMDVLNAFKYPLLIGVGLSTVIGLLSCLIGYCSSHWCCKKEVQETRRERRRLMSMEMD
inactive: [1] 0.068 | [2] 0.057 | [3] 0.063 | [4] -0.003 | [5] 0.122 | [6] -0.023 | [7] -0.101 | [8] -0.065 | [9] 0.001 | [10] 0.165 | [11] -0.061 | [12] -0.04 | [13] 0.087 | [14] 0.024 | [15] 0.046 | [16] 0.048 | [17] 0.038 | [18] 0.009 | [19] 0.032 | [20] 0.065

PLCB3 (UniProt Q01970)
inactive: [1] 0 | [2] -0.07 | [3] 0.014 | [4] 0.013 | [5] 0.019 | [6] 0.031 | [7] 0.041 | [8] 0.034 | [9] 0.014 | [10] -0.078 | [11] -0.059 | [12] -0.084 | [13] -0.104 | [14] 0.033 | [15] -0.092 | [16] -0.006 | [17] -0.006 | [18] 0.061 | [19] -0.039 | [20] 0.003

PPIL1 (UniProt Q9Y3C6)
Chain of UniProt Q9Y3C6 (Q9Y3C6 whole entry, looked up): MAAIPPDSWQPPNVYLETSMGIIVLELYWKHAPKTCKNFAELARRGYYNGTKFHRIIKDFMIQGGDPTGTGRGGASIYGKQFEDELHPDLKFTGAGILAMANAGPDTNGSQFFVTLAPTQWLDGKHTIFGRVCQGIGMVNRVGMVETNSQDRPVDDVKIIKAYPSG
inactive: [1] -0.029 | [2] 0.038 | [3] 0.018 | [4] 0.012 | [5] 0 | [6] 0.045 | [7] -0.01 | [8] 0.014 | [9] 0.031 | [10] -0.089 | [11] 0.024 | [12] -0.002 | [13] -0.029 | [14] 0.046 | [15] -0.042 | [16] 0.073 | [17] -0.063 | [18] -0.022 | [19] -0.088 | [20] 0.01

POMK (UniProt Q9H5K3)
Chain of UniProt Q9H5K3 (Q9H5K3 whole entry, looked up): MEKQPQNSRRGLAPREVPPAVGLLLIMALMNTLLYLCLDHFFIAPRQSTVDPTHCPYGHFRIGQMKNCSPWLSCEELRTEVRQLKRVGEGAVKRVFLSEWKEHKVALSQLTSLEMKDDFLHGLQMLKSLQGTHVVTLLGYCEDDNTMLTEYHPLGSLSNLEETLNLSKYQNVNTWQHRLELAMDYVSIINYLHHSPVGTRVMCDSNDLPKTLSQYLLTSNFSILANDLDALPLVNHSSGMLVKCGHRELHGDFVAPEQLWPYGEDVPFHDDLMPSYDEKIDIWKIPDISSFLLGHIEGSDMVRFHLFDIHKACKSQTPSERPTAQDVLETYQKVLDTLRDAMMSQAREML
inactive: [1] -0.013 | [2] -0.044 | [3] -0.034 | [4] 0.086 | [5] 0.062 | [6] 0.027 | [7] 0.024 | [8] 0.092 | [9] 0.108 | [10] -0.203 | [11] -0.057 | [12] 0.067 | [13] -0.032 | [14] -0.029 | [15] -0.05 | [16] 0.016 | [17] 0 | [18] 0.034 | [19] -0.044 | [20] -0.126

PRMT7 (UniProt Q9NVM4)
Chain of UniProt Q9NVM4 (Q9NVM4 whole entry, looked up): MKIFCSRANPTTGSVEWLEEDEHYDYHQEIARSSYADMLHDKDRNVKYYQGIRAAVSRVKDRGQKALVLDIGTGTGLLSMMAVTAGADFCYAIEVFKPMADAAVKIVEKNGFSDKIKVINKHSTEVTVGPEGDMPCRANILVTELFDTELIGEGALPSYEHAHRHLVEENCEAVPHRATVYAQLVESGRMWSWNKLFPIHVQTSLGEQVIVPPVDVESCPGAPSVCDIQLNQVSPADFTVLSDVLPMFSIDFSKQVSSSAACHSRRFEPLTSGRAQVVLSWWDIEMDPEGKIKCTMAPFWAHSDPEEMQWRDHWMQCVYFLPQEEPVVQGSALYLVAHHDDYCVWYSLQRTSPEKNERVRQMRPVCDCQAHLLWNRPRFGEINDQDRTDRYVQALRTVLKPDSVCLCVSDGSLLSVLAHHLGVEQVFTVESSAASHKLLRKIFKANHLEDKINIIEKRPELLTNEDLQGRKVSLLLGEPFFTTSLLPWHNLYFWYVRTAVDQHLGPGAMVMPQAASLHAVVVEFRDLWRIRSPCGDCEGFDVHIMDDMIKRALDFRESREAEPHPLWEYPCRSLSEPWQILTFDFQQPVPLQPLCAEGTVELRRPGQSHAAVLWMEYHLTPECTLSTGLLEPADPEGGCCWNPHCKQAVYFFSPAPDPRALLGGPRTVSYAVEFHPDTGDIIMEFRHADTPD
inactive: [1] 0.063 | [2] -0.142 | [3] 0.075 | [4] 0.083 | [5] 0.037 | [6] 0.067 | [7] 0.01 | [8] 0.12 | [9] 0.038 | [10] 0.065 | [11] -0.114 | [12] -0.086 | [13] -0.002 | [14] -0.047 | [15] -0.213 | [16] -0.01 | [17] -0.038 | [18] 0.124 | [19] -0.116 | [20] 0.092

PNPLA8 (UniProt Q9NP80)
Chain of UniProt Q9NP80 (Q9NP80 whole entry, looked up): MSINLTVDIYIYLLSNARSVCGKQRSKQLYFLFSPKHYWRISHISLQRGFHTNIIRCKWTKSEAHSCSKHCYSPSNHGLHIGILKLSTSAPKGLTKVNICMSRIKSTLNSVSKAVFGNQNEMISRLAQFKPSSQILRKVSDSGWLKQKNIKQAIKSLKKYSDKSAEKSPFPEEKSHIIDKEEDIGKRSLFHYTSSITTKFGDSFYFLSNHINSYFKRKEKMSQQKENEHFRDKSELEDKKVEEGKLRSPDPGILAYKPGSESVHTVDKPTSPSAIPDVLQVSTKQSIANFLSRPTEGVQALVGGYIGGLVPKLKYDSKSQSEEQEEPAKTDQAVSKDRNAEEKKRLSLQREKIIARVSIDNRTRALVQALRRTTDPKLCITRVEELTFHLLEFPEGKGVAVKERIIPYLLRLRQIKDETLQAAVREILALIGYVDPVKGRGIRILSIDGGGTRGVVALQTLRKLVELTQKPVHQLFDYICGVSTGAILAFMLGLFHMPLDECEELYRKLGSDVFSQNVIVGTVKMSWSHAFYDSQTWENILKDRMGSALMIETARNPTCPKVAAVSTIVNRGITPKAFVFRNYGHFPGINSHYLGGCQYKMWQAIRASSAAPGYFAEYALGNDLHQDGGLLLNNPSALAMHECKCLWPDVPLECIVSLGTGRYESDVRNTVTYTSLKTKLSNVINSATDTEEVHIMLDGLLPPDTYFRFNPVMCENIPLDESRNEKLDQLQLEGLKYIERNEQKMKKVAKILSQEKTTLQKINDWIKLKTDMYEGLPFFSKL
inactive: [1] -0.009 | [2] -0.12 | [3] 0.002 | [4] -0.034 | [5] -0.003 | [6] 0.031 | [7] -0.011 | [8] -0.002 | [9] 0.023 | [10] -0.051 | [11] -0.04 | [12] -0.13 | [13] 0.036 | [14] -0.026 | [15] -0.055 | [16] 0.038 | [17] 0.036 | [18] -0.063 | [19] 0.053 | [20] 0.095

PLSCR1 (UniProt O15162)
Chain of UniProt O15162 (O15162 whole entry, looked up): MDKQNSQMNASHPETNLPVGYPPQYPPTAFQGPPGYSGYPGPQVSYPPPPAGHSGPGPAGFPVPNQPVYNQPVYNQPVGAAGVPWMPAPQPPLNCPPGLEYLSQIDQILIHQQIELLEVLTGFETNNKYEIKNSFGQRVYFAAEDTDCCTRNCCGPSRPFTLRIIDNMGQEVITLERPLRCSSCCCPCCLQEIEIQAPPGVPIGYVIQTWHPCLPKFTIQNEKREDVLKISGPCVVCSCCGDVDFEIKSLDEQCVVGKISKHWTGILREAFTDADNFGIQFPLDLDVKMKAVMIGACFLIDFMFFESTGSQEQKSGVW
inactive: [1] 0.079 | [2] 0.017 | [3] 0.101 | [4] -0.024 | [5] 0.037 | [6] -0.096 | [7] -0.075 | [8] -0.017 | [9] 0.042 | [11] 0.011 | [12] 0.002 | [13] -0.004 | [14] -0.022 | [15] 0.052 | [16] -0.032 | [17] 0.024 | [18] 0.048 | [19] 0.036 | [20] 0.148
active: [10] -0.619

POLR3B (UniProt Q9NW08)
inactive: [1] 0.038 | [2] -0.111 | [3] -0.004 | [4] 0.034 | [5] 0.007 | [6] -0.07 | [7] 0.101 | [8] 0.085 | [9] 0.03 | [10] -0.183 | [11] 0.104 | [12] 0.045 | [13] -0.111 | [14] -0.285 | [15] -0.238 | [16] -0.028 | [17] -0.059 | [18] 0.089 | [19] -0.108 | [20] -0.086

PGGHG (UniProt Q32M88)
inactive: [1] 0.019 | [2] -0.01 | [3] 0.003 | [4] 0.175 | [5] 0.073 | [6] -0.039 | [7] -0.108 | [8] 0.049 | [9] 0.048 | [10] 0.05 | [11] -0.036 | [12] -0.001 | [13] 0.012 | [14] 0.023 | [15] 0.009 | [16] -0.078 | [17] -0.152 | [18] 0.058 | [19] -0.077 | [20] 0.047

PDE12 (UniProt Q6L8Q7)
inactive: [1] 0.047 | [2] 0.032 | [3] 0.088 | [4] -0.133 | [5] 0.069 | [6] 0.027 | [7] -0.007 | [8] 0 | [9] -0.027 | [10] 0.065 | [11] -0.013 | [12] 0.002 | [13] -0.004 | [14] 0.017 | [15] -0.061 | [16] -0.006 | [17] 0.067 | [18] 0.066 | [19] -0.078 | [20] 0.066

PCK2 (UniProt Q16822)
Chain of UniProt Q16822 (Q16822 whole entry, looked up): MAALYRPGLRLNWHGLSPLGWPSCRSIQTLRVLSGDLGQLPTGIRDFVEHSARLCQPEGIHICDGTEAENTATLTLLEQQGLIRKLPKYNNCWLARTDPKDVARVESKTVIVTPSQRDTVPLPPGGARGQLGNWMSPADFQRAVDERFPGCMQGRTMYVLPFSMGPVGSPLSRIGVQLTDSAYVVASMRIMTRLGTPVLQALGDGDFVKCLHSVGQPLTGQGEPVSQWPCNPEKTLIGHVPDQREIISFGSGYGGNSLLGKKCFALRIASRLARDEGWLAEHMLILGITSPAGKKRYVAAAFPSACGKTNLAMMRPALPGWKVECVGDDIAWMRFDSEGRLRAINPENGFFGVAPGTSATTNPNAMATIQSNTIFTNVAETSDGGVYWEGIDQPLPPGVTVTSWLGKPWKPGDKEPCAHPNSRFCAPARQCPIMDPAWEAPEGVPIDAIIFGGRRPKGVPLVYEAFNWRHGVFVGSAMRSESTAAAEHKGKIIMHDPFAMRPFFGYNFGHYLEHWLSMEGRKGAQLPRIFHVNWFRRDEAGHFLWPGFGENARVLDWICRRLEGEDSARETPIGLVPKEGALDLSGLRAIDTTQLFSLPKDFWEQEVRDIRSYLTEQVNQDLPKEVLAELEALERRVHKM
inactive: [1] 0.009 | [2] 0.17 | [3] 0.01 | [4] -0.098 | [5] 0.064 | [6] 0 | [7] 0 | [8] -0.012 | [9] 0 | [10] 0.076 | [11] -0.052 | [12] 0.027 | [13] -0.05 | [14] 0.027 | [15] -0.035 | [16] -0.006 | [17] 0.041 | [18] 0.003 | [19] 0 | [20] -0.022

PRIM1 (UniProt P49642)
Chain of UniProt P49642 (P49642 whole entry, looked up): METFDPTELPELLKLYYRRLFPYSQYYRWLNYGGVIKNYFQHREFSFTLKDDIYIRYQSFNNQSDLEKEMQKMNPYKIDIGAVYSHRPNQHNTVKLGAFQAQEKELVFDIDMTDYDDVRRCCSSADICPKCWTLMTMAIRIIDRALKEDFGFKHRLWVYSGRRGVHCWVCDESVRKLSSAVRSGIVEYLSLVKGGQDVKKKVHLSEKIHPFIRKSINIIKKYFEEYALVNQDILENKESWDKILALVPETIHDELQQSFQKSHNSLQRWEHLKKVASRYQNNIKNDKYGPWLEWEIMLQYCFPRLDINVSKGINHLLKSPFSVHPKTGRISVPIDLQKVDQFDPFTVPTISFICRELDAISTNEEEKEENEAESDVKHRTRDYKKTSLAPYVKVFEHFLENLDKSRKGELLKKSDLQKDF
inactive: [1] 0.051 | [2] -0.066 | [3] 0.039 | [4] 0.086 | [5] -0.011 | [6] -0.131 | [7] 0.001 | [8] 0.102 | [9] 0.007 | [10] -0.082 | [11] 0.046 | [12] 0.01 | [13] -0.034 | [14] -0.055 | [15] -0.161 | [16] -0.009 | [17] -0.033 | [18] 0.009 | [19] -0.073 | [20] 0.06

PPP6R1 (UniProt Q9UPN7)
inactive: [1] -0.013 | [2] -0.018 | [3] 0.125 | [4] 0.012 | [5] 0.027 | [6] -0.078 | [7] 0.084 | [8] -0.01 | [9] 0.01 | [10] -0.002 | [11] -0.024 | [12] 0.022 | [13] 0.003 | [14] -0.031 | [15] -0.02 | [16] -0.008 | [17] 0.003 | [18] 0.02 | [19] 0.01 | [20] 0.043
